Assay [1] deals with Aldehyde dehydrogenase, mitochondrial (Homo sapiens) (UniProt P05091). Kind of assay: qHTS for Inhibitors of the Aldehyde Dehydrogenase Family (ALDH2) Primary screen (AID 2061308).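 Also: plate controls were vehicle for no effect and reference inhibitor for full effect; nearly all actives have a fitted effect of over 55% in size.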
Assay [2] deals with Retinaldehyde dehydrogenase 3 (Homo sapiens) (UniProt P47895). Description: qHTS for Inhibitors of the Aldehyde Dehydrogenase Family (ALDH1A3) Primary screen (AID 2061315).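 Also: plate controls were DMSO vehicle for no effect and reference inhibitor for full effect.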 For orientation: qHTS replaces the single test concentration by a dilution series.

The text below walks through data of PubChem BioAssay (NCATS).

Each structure is given as a SMILES string. Results filed as inconclusive are left out. Values without a mark were called inactive. Activity calls are given as the source filed them. Calls follow the shape of the dose curve; as a rule, active = well fitted curve in the direction sought with a large enough effect; inconclusive = small, poorly fitted or top-dose-only effect, or another doubt; inactive = no such curve, though single readings can be large; an effect the other way counts as inactive or inconclusive.

On to `Cc1ccc(-c2cc(C(=O)Nc3ccccc3)c3ccccc3n2)cc1C`, for which the Potency entry in assay [1] and in assay [2] was “inactive” in each case.

As to `O=S1(=O)N=C(Oc2cccc(Br)c2)c2ccccc21`, the Potency result in assay [1] and in assay [2] was “inactive” in each case.

Consider `O=C1NC2=C(C(=O)CCC2)C(c2ccccc2Cl)N1` (stereo not given), for which the Potency entry in assay [1] and in assay [2] was “inactive” each time.

Consider `Cc1ccc(OCCn2c(CCNC(=O)Cc3ccccc3F)nc3ccccc32)cc1`, for which the Potency entry in assay [1] and in assay [2] was “inactive” each time.

`CCCCN(C)C(=O)Cn1nc(-c2ccc(F)cc2)ccc1=O`: the Potency entry in assay [1] and in assay [2] was “inactive” in each case.

For the molecule `Cc1ccc(-c2cc(C(=O)Nc3ccc(S(N)(=O)=O)cc3)c3ccccc3n2)cc1C`, the Potency result in assay [1] and in assay [2] was “inactive” each time.

For the molecule `O=S(=O)(NC1CCC(CNS(=O)(=O)c2c(F)cccc2F)CC1)c1ccc2c(c1)OCCO2` (stereo not given), the Potency result in assay [1] and in assay [2] was “inactive” in each case.

For `Fc1ccc(-c2noc(CCCCSc3nnc(-c4cccc5ccccc45)o3)n2)cc1`, the Potency result in assay [1] and in assay [2] was “inactive” throughout.

Regarding `N#Cc1nc(Nc2cccc(Cl)c2)c2ncn(C3CCCC3)c2n1`, the Potency entry in assay [1] and in assay [2] was “inactive” each time.

`CC(C)c1ccccc1-c1nc(NCc2ccc(-c3cccnc3)cc2)c2[nH]cnc2n1`: the Potency result in assay [1] and in assay [2] was “inactive” each time.

For the molecule `Cc1cc(C)nc(NC(=S)N2CCN(c3nsc4ccccc34)CC2)c1`, the Potency result in assay [1] and in assay [2] was “inactive” in each case.

In the case of `Cc1cc(C)n2ncc(C(=O)NCC(C)C)c2n1`, the Potency result in assay [1] and in assay [2] was “inactive” each time.

Turning to `O=[S+]([O-])(c1ccc2c(c1)OCCO2)N1CCN([S+](=O)([O-])c2ccc(F)cc2Br)CC1`, the Potency result in assay [1] and in assay [2] was “inactive” each time.

Consider `COc1cccc2nc3sc(Nc4ccc5c(c4)CCC5)nn3c(=O)c12`, for which the Potency entry in assay [1] and in assay [2] was “inactive” throughout.

Take `O=C(Nc1ccc2c(c1)OCCO2)c1ccc(-c2nc3ccccc3[nH]2)cc1`: the Potency result in assay [1] and in assay [2] was “inactive” in each case.

Turning to `COC(=N)c1nc2ccc3ncnc(Nc4ccc(F)cc4Br)c3c2s1`, the Potency entry in assay [1] and in assay [2] was “inactive” in each case.

`O=C(NCc1ccccc1)Nc1ncnc2c1C(c1ccccc1)c1c(ccc3ccccc13)O2` (stereo not given): the Potency result in assay [1] and in assay [2] was “inactive” throughout.

With `Cc1cnc(-c2ccccc2C(C)C)nc1NCc1ccc(C2CCCNC2)cc1` (stereo not given), the Potency entry in assay [1] and in assay [2] was “inactive” throughout.

Take `N#Cc1cccc(S(=O)(=O)N2CCN(S(=O)(=O)c3ccc4c(c3)OCCO4)CC2)c1`: the Potency entry in assay [1] and in assay [2] was “inactive” throughout.

In the case of `CC(C)(C)OC(=O)NCc1nnc(-c2cc3ccccc3[nH]2)s1`, the Potency result in assay [1] and in assay [2] was “inactive” in each case.

`Cc1cnc(NC(=O)c2ccc(-c3cccc([N+](=O)[O-])c3)o2)s1`: the Potency result in assay [1] and in assay [2] was “inactive” in each case.

On to `COc1ccccc1-c1csc2ncnc(Sc3nnnn3C)c12`, for which the Potency result in assay [1] and in assay [2] was “inactive” each time.

As for `COc1cc2c(NC3CCN(C(C)C)CC3)nc(N3CCC(F)(F)CC3)nc2cc1OCCCN1CCCC1`, the Potency entry in assay [1] and in assay [2] was “inactive” each time.

In the case of `Fc1ccc(Nc2nc(-c3ccncc3Cl)nc3ccccc23)cc1F`, the Potency result in assay [1] and in assay [2] was “inactive” in each case.

As for `Cc1ccc(-c2cc(C(=O)NCC[S+](=O)([O-])O)c3ccccc3n2)cc1C`, the Potency entry in assay [1] and in assay [2] was “inactive” throughout.

Regarding `COc1cc(O)c(C(CC(=O)N2CCCC(c3nc4ccccc4o3)C2)c2ccc3c(c2)OCO3)c(OC)c1` (stereo not given), the Potency result in assay [1] and in assay [2] was “inactive” each time.

Turning to `COc1cc(C(=O)NC(=S)Nc2cccc(NC(=O)c3ccccc3)c2)cc(OC)c1OC`, the Potency entry in assay [1] and in assay [2] was “inactive” throughout.

As to `Cc1cc(N[S+](=O)([O-])c2ccc(NC(=O)Cc3ccc(F)c(F)c3)cc2)no1`, the Potency entry in assay [1] and in assay [2] was “inactive” each time.

For the molecule `Cc1ccc(S(=O)(=O)Nc2cccnc2C(=O)Nc2nc(-c3ccccc3)cs2)cc1`, the Potency result in assay [1] and in assay [2] was “inactive” throughout.

`Cc1ccc(Nc2nc(-c3ccncc3)nc3ccccc23)cc1F`: the Potency result in assay [1] and in assay [2] was “inactive” throughout.

For the molecule `COc1cc(F)c(S(=O)(=O)N2CCCN(S(=O)(=O)c3ccc(N)cc3)CC2)c(F)c1`, the Potency entry in assay [1] and in assay [2] was “inactive” in each case.

Consider `CC(=O)NC(c1cccs1)c1cc(F)c2cccnc2c1O` (stereo not given), for which the Potency result in assay [1] and in assay [2] was “inactive” throughout.

`CCC/C=C\C=C/CCc1cc(O)c([C@@H]2O[C@H](CO)[C@@H](O)[C@H](O)[C@H]2O)c(O)c1C(=O)OC`: the Potency entry in assay [1] and in assay [2] was “inactive” throughout.

Regarding `O=C(Nc1ncc([S+](=O)([O-])N2CCOCC2)s1)c1cccc(Br)c1`, the Potency entry in assay [1] and in assay [2] was “inactive” throughout.

Take `CN(C)c1cccc(-c2nc(N3CCC(C(N)=O)CC3)ncc2F)c1`: the Potency result in assay [1] and in assay [2] was “inactive” in each case.

With `COc1cccc(-c2csc(N3CCC(C(N)=O)CC3)n2)c1`, the Potency result in assay [1] and in assay [2] was “inactive” each time.

As to `O=C(CSc1nnc(-c2cccc(S(=O)(=O)N3CCCC3)c2)n1-c1ccccc1)Nc1ccc(C(=O)O)cc1`, the Potency result in assay [1] and in assay [2] was “inactive” each time.

As for `Oc1cccc2c(-c3nn[nH]n3)ccnc12`, the Potency result in assay [1] and in assay [2] was “inactive” throughout.

Regarding `c1cncc(CNc2ncnc3ccc(-c4ccc5c(c4)OCCO5)cc23)c1`, the Potency entry in assay [1] and in assay [2] was “inactive” in each case.

Turning to `C[C@@H]1O[C@@H](O[C@H]2[C@@H](OC(=O)[C@]34CCC(C)(C)CC3C3=CCC5[C@@]6(C)C[C@H](O)[C@H](O[C@@H]7O[C@H](CO)[C@@H](O)[C@H](O)[C@H]7O[C@@H]7OC[C@@H](O)[C@H](O)[C@H]7O)[C@@](C)(C(=O)O)C6CC[C@@]5(C)[C@]3(C)CC4)OC[C@H](O)[C@@H]2O)[C@H](O)[C@H](O)[C@H]1O[C@@H]1OC[C@@H](O)[C@H](O)[C@H]1O` (stereo not given in full), the activity change, negative = inhibition in assay [1] is 6.76% [at 11.2 µM]; in assay [2] it was 0.185% [at 11.2 µM].
